From the supplement of paper PMC10515830 come the findings set out here.

Structures can show the parent of a compound that is named as a salt.

Common to all, as to settings: 10 µM; exposure time 6 h
In test [1] the test system is Danio rerio larvae (5 dpf). The test is described as follows: difference in excitability vs DMSO (percentage points); higher = more excitable than DMSO. The method, boiled down:
(§1)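 Library compounds were tested at 10 µM final in 100 µL egg water on wild-type 5 dpf zebrafish larvae in 96-well plates for 6 h, with 48 larvae per compound. After 3 h, plates at 28.5 ℃ were imaged every 6 s during a 3-h run of moving lines and 100 ms, 400Hz tones. Behaviours were quantified by Z-LaP Tracker and reported as the compound mean less the vehicle control mean, in percentage points.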

Test [2] relates to Danio rerio larvae (5 dpf). The test is described as follows: difference in startle response vs DMSO (percentage points); higher = stronger startle than DMSO. The method, boiled down: as §1
The test system of test [3] is Danio rerio larvae (5 dpf). The test is described as follows: difference in activity during first hour vs DMSO (percentage points); higher = more activity than DMSO. The procedure, abridged: as §1
Test [4] deals with Danio rerio larvae (5 dpf). Briefly: difference in habituation to acoustic stimuli vs DMSO (percentage points); higher = more habituation than DMSO. The method, boiled down: as §1
Test [5] relates to Danio rerio larvae (5 dpf). Briefly: difference in combined optomotor response to red, green and blue moving lines vs DMSO (percentage points); higher = stronger optomotor response than DMSO. The method, boiled down: as §1

Consider `Cc1cc(C(=O)NNCc2ccccc2)no1` [Isocarboxazid], for which, in test [1], the difference in excitability is 9.42. In test [2], the “difference in startle response” value turned out to be 3.52. For the same compound, in test [3], the “difference in activity during first hour” value was -14. In test [4], the “difference in habituation to acoustic stimuli” value (shortened to “difference in habituation”) was -2.77. Besides, in test [5], the difference turned out to be 4.57.

Take `CC(=O)OCC(CCn1cnc2cnc(N)nc21)COC(C)=O` [Famciclovir]: the difference in excitability in test [1] came to 0.306. For the same compound, the “difference in startle response” value in test [2] is 6.99. The “difference in activity during first hour” value in test [3] is -7.41. Besides, the “difference in habituation” value in test [4] amounted to 0.929. Besides, the difference in test [5] was determined as 4.52.

In the case of `Cl.N=C(N)NCCC[C@H](N)C(=O)O` [L-Arginine (hydrochloride)], the difference in excitability in test [1] was determined as 4.03. Further, the “difference in startle response” value in test [2] is -4.09. For the same compound, the “difference in activity during first hour” value in test [3] came out at 10.1. In addition, in test [4], the “difference in habituation” value was found to be 2.29. In test [5], the difference was 0.624.

`COc1cccc2c1C(=O)c1c(O)c3c(c(O)c1C2=O)C[C@@](O)(C(=O)CO)C[C@@H]3O[C@H]1C[C@H](N)[C@@H](O)[C@H](C)O1` [Epirubicin (hydrochloride)] yielded a difference in excitability in test [1] of 9.14. The “difference in startle response” value in test [2] was 0.312. In addition, in test [3], the “difference in activity during first hour” value was -7.5. Further, the “difference in habituation” value in test [4] came out at 5.65. Further, the difference in test [5] came to 1.76.

Regarding `COc1ccc(C[C@@H](C)NC[C@H](O)c2ccc(O)c(NC=O)c2)cc1` [Arformoterol (tartrate)], the difference in excitability in test [1] is 10.3. Further, in test [2], the “difference in startle response” value was -8.57. Besides, the “difference in activity during first hour” value in test [3] was determined as 39. In test [4], the “difference in habituation” value is -7.89. For the same compound, the difference in test [5] was -2.14.

As to `CC(C)C(=O)Oc1ccc(CO)cc1[C@H](CCN(C(C)C)C(C)C)c1ccccc1` [Fesoterodine (fumarate)], in test [1], the difference in excitability was 4.21. Besides, the “difference in startle response” value in test [2] is -11.4. Further, the “difference in activity during first hour” value in test [3] was 2.92. For the same compound, the “difference in habituation” value in test [4] is -7.33. The difference in test [5] is -6.79.

Consider `Nc1ccc(S(=O)(=O)c2ccc(N)cc2)cc1` [Dapsone], for which, in test [1], the difference in excitability came out at 4.16. Moreover, in test [2], the “difference in startle response” value came out at 3.11. In addition, the “difference in activity during first hour” value in test [3] stood at 2.88. Also, in test [4], the “difference in habituation” value was 2.23. Further, in test [5], the difference came to 1.86.

Regarding `CO/N=C1\C[C@]2(C[C@@H]3C[C@@H](C/C=C(\C)C[C@@H](C)/C=C/C=C4\CO[C@@H]5[C@H](O)C(C)=C[C@@H](C(=O)O3)[C@]45O)O2)O[C@H](/C(C)=C/C(C)C)[C@H]1C` [Moxidectin], the difference in excitability in test [1] came out at 8.4. In test [2], the “difference in startle response” value is -9.21. Further, in test [3], the “difference in activity during first hour” value is -23. In addition, the “difference in habituation” value in test [4] is -11.5. Besides, the difference in test [5] is -17.

For `C[C@H](N[C@@H](CCc1ccccc1)C(=O)O)C(=O)N1CCC[C@H]1C(=O)O` [Enalaprilat (hydrate)], the difference in excitability in test [1] was -0.583. Besides, the “difference in startle response” value in test [2] is -2.87. Further, in test [3], the “difference in activity during first hour” value was 9.36. Further, in test [4], the “difference in habituation” value was 1.38. The difference in test [5] came to 1.55.

For the compound `NS(=O)(=O)c1cc(Cl)c(Cl)c(S(N)(=O)=O)c1` [Dichlorphenamide], the difference in excitability in test [1] was found to be 1.47. The “difference in startle response” value in test [2] is -2.89. The “difference in activity during first hour” value in test [3] is -2.19. In addition, the “difference in habituation” value in test [4] was -4.78. For the same compound, in test [5], the difference is -8.01.

The compound `CN1CC2c3ccccc3Oc3ccc(Cl)cc3C2C1` (racemic) [(±)-Asenapine] gave a difference in excitability in test [1] of 15.8. Besides, the “difference in startle response” value in test [2] is -0.436. For the same compound, the “difference in activity during first hour” value in test [3] worked out at 46.3. The “difference in habituation” value in test [4] is -12.3. Besides, in test [5], the difference is -1.19.

For the compound `Brc1c(NC2=NCCN2)ccc2nccnc12` [Brimonidine (tartrate)], the difference in excitability in test [1] is -0.928. Moreover, the “difference in startle response” value in test [2] is -0.293. Besides, the “difference in activity during first hour” value in test [3] was -14.2. Also, the “difference in habituation” value in test [4] was determined as 3.89. In addition, in test [5], the difference was 10.9.

`CCCc1nc(C(C)(C)O)c(C(=O)OCc2oc(=O)oc2C)n1Cc1ccc(-c2ccccc2-c2nnn[nH]2)cc1` [Olmesartan Medoxomil] returned a difference in excitability in test [1] of -0.702. In addition, the “difference in startle response” value in test [2] is -2.51. In addition, the “difference in activity during first hour” value in test [3] came to 0.837. The “difference in habituation” value in test [4] was -4.7. Also, the difference in test [5] was 0.0218.

In test [1], `CN(C)CC(c1ccc(O)cc1)C1(O)CCCCC1` (racemic) [(±)-O-Desmethyl Venlafaxine] gave a difference in excitability of 18.2. For the same compound, the “difference in startle response” value in test [2] is -5.6. Also, the “difference in activity during first hour” value in test [3] is -19.3. Also, the “difference in habituation” value in test [4] was -8.93. Further, the difference in test [5] is -5.4.

Turning to `CC1(C)O[C@@H]2C[C@H]3[C@@H]4CCC5=CC(=O)C=C[C@]5(C)[C@@]4(F)[C@@H](O)C[C@]3(C)[C@]2(C(=O)CO)O1` [Triamcinolone acetonide], the difference in excitability in test [1] was -3.81. The “difference in startle response” value in test [2] was -2.41. In addition, the “difference in activity during first hour” value in test [3] came to 12.6. In addition, the “difference in habituation” value in test [4] was 3.46. Further, the difference in test [5] is 7.94.

In turn, `Cc1nc2c([nH]1)-c1ccccc1N(C(=O)c1ccc(NC(=O)c3ccccc3-c3ccccc3)cc1)CC2` [Conivaptan (hydrochloride)] showed a difference in excitability in test [1] of 12.9. In addition, the “difference in startle response” value in test [2] is 4.28. The “difference in activity during first hour” value in test [3] is -10.7. Also, in test [4], the “difference in habituation” value was found to be 3.17. For the same compound, in test [5], the difference is -0.877.

Compound `Nc1c(CC(=O)O)cccc1C(=O)c1ccc(Br)cc1` [Bromfenac (sodium salt)] showed a difference in excitability in test [1] of 22. Also, the “difference in startle response” value in test [2] was -1.71. In addition, in test [3], the “difference in activity during first hour” value is 7.18. For the same compound, the “difference in habituation” value in test [4] is -4.75. Also, the difference in test [5] is 1.64.

In turn, `CCCc1cc(=O)[nH]c(=S)[nH]1` [Propylthiouracil] showed a difference in excitability in test [1] of 7.08. The “difference in startle response” value in test [2] was found to be 1.86. The “difference in activity during first hour” value in test [3] was found to be 3.37. Further, the “difference in habituation” value in test [4] is -0.81. Also, the difference in test [5] came to 1.84.

In test [1], `N[C@@H]1CONC1=O` [D-Cycloserine] displayed a difference in excitability of 6.37. For the same compound, the “difference in startle response” value in test [2] is -2.86. Besides, the “difference in activity during first hour” value in test [3] was found to be 4.38. For the same compound, the “difference in habituation” value in test [4] was -2.22. Besides, in test [5], the difference was found to be 10.3.

`O=C(O)c1ccc(-n2nc(-c3ccccc3O)nc2-c2ccccc2O)cc1` [Deferasirox] registered a difference in excitability in test [1] of 1.98. Further, the “difference in startle response” value in test [2] is -2.31. In addition, the “difference in activity during first hour” value in test [3] amounted to 17.7. Moreover, the “difference in habituation” value in test [4] was determined as 2.04. Besides, in test [5], the difference amounted to 5.07.

`CCN(CC)CCNC(=O)c1c(C)[nH]c(/C=C2\C(=O)Nc3ccc(F)cc32)c1C` [Sunitinib (malate)] displayed a difference in excitability in test [1] of 17.6. For the same compound, the “difference in startle response” value in test [2] was -2.13. In addition, the “difference in activity during first hour” value in test [3] is -4. Further, the “difference in habituation” value in test [4] came to 0.523. Also, the difference in test [5] was -0.123.

For the compound `Cc1ccccc1C(=O)Nc1ccc(C(=O)N2CCCC(O)c3cc(Cl)ccc32)c(C)c1` (stereo not given) [Tolvaptan], in test [1], the difference in excitability worked out at 11. Also, the “difference in startle response” value in test [2] came to 1.76. Besides, the “difference in activity during first hour” value in test [3] is 15.8. Besides, the “difference in habituation” value in test [4] is -0.912. Also, the difference in test [5] came to 5.47.

The compound `NS(=O)(=O)c1cc(C(=O)O)c(NCc2ccco2)cc1Cl` [Furosemide] came in with a difference in excitability in test [1] of 6.1. For the same compound, the “difference in startle response” value in test [2] is -2.57. In addition, in test [3], the “difference in activity during first hour” value amounted to 12. For the same compound, the “difference in habituation” value in test [4] was -0.166. The difference in test [5] is 8.19.

In turn, `CC(=O)[C@]1(O)Cc2c(O)c3c(c(O)c2[C@@H](O[C@H]2C[C@H](N)[C@H](O)[C@H](C)O2)C1)C(=O)c1ccccc1C3=O` [Idarubicin (hydrochloride)] gave a difference in excitability in test [1] of 12.5. The “difference in startle response” value in test [2] is -1.2. Besides, the “difference in activity during first hour” value in test [3] was -5.02. Besides, in test [4], the “difference in habituation” value is 1.34. Besides, the difference in test [5] was -1.01.
